Measured values: PubChem BioAssay (NCATS)
Results filed as inconclusive are left out. Calls of active or inactive are those of the source. Calls follow the shape of the dose curve; as a rule, active = well fitted curve in the direction sought with a large enough effect; inconclusive = small, poorly fitted or top-dose-only effect, or another doubt; inactive = no such curve, though single readings can be large; an effect the other way counts as inactive or inconclusive.

What was measured:
MKL-1 = assay: qHTS assay to identify novel small-molecules to repurpose for Merkel cell carcinoma treatment (AID 1296009); conditions: MCC and control cell lines, CellTiter-Glo viability, 72 h; series mostly up to 46 µM; also: nearly all actives have a fitted effect of over 60% in size
In short: (§1)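 Luminescence from CellTiter-Glo, read 10 min after addition at room temperature, reported viability following a 72 hr, 37 degree celsius treatment with NPC or MIPE compounds in titration; values normalized to plate controls.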

MKL-2 = assay: as above; conditions: MCC and control cell lines, CellTiter-Glo viability, 72 h; series mostly up to 46 µM
In short: as §1

NIH3T3 = assay: as above; conditions: MCC and control cell lines, CellTiter-Glo viability, 72 h; at 44.8 µM (top of the series) unless noted
In short: as §1

UISO = assay: as above; conditions: MCC and control cell lines, CellTiter-Glo viability, 72 h; series mostly up to 46 µM
In short: as §1

WaGa = assay: as above; conditions: MCC and control cell lines, CellTiter-Glo viability, 72 h; series mostly up to 46 µM
In short: as §1

C33A = assay: Primary qHTS to identify gynecologic anti-cancer compounds using libraries of approved drugs and bioactive compounds (AID 1345084); conditions: Gynecologic cancer cell panel viability, ATPlite luminescence, 48 h; series mostly up to 57.5 µM; also: nearly all actives have a fitted effect of over 55% in size
In short: (§2)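 Cells, 1,000 per well, plated 16 h, then exposed 48 h at 37 C to compounds. Viability by ATPlite luminescence after 15 min at room temperature.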

CAOV3 = assay: as above; conditions: Gynecologic cancer cell panel viability, ATPlite luminescence, 48 h; series mostly up to 57.5 µM
In short: as §2

CASKI = assay: as above; conditions: Gynecologic cancer cell panel viability, ATPlite luminescence, 48 h; series mostly up to 57.5 µM
In short: as §2

Es-2 = assay: as above; conditions: Gynecologic cancer cell panel viability, ATPlite luminescence, 48 h; series mostly up to 57.5 µM
In short: as §2

HeLa = assay: as above; conditions: Gynecologic cancer cell panel viability, ATPlite luminescence, 48 h; series mostly up to 57.5 µM
In short: as §2

Hek293T = assay: as above; conditions: Gynecologic cancer cell panel viability, ATPlite luminescence, 48 h, control line for the selectivity index; series mostly up to 57.5 µM
In short: as §2

JEG-3 = assay: as above; conditions: Gynecologic cancer cell panel viability, ATPlite luminescence, 48 h; series mostly up to 57.5 µM
In short: as §2

OV90 = assay: as above; conditions: Gynecologic cancer cell panel viability, ATPlite luminescence, 48 h; series mostly up to 57.5 µM
In short: as §2

PA-1 = assay: as above; conditions: Gynecologic cancer cell panel viability, ATPlite luminescence, 48 h; series mostly up to 57.5 µM
In short: as §2

SKOV3 = assay: as above; conditions: Gynecologic cancer cell panel viability, ATPlite luminescence, 48 h; series mostly up to 57.5 µM
In short: as §2

Tov-21-G = assay: as above; conditions: Gynecologic cancer cell panel viability, ATPlite luminescence, 48 h; series mostly up to 57.5 µM
In short: as §2

Tov112D = assay: as above; conditions: Gynecologic cancer cell panel viability, ATPlite luminescence, 48 h; series mostly up to 57.5 µM
In short: as §2

[1] = Drug repurposing screens with cells derived from glioblastoma tumor samples (AID 1345199); conditions: GBM patient neurospheres viability, ATP luminescence, 48 h; also: nearly all actives have a fitted effect of over 40% in size
In short: (§3)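 Primary testing used CD133+ neurospheres from four GBM patients, seven concentrations, 48 h exposure and ATP-based viability; confirmation added three slower-growing patient lines.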

astro = assay: as above; conditions: viability, ATP luminescence, 48 h; series mostly up to 45.9 µM
In short: as §3

[2] = at 45.9 µM (top of the series), tumour line B
[3] = at 45.9 µM (top of the series), tumour line D
[4] = at 46.1 µM (top of the series), tumour line C
[5] = at 46 µM (top of the series), tumour line A
% is scaled to controls: 0 for no effect and ±100 for the full control effect.

O=NN(CCCl)C(=O)NC1CCCCC1
inactive: Potency (MKL-1) | Potency (MKL-2) | outcome (NIH3T3) | Potency (UISO) | Potency (WaGa) | Potency (C33A) | Potency (CAOV3) | Potency (CASKI) | Potency (Es-2) | Potency (HeLa) | Potency (Hek293T) | Potency (JEG-3) | Potency (OV90) | Potency (PA-1) | Potency (SKOV3) | Potency (Tov-21-G) | Potency (Tov112D) | activity, negative = cell killing [1, 2] -2.15% | activity, negative = cell killing [1, 3] -13.5% | activity, negative = cell killing [1, 4] -16.6% | Potency (astro)

COc1ccc(-c2ccc3cc(C(=O)O)ccc3c2)cc1C12CC3CC(CC(C3)C1)C2
inactive: Potency (MKL-1) | Potency (MKL-2) | outcome (NIH3T3) | Potency (UISO) | Potency (WaGa) | Potency (C33A) | Potency (CAOV3) | Potency (CASKI) | Potency (Es-2) | Potency (Hek293T) | Potency (JEG-3) | Potency (OV90) | Potency (PA-1) | Potency (SKOV3) | Potency (Tov-21-G) | Potency (Tov112D)

Cc1oc(=O)oc1CN1CCN(c2cc3c(cc2F)c(=O)c(C(=O)O)c2n3C(C)S2)CC1 (stereo unspecified)
inactive: Potency (MKL-1) | Potency (MKL-2) | outcome (NIH3T3) | Potency (UISO) | Potency (WaGa) | Potency (C33A) | Potency (CAOV3) | Potency (CASKI) | Potency (Es-2) | Potency (HeLa) | Potency (Hek293T) | Potency (JEG-3) | Potency (OV90) | Potency (PA-1) | Potency (Tov-21-G) | Potency (Tov112D) | activity, negative = cell killing [1, 2] -20.2% | activity, negative = cell killing [1, 3] 7.6% | activity, negative = cell killing [1, 5] -22.8% | activity, negative = cell killing [1, 4] -0.513%

CN(C)CCc1c[nH]c2ccc(C[C@H]3COC(=O)N3)cc12
inactive: Potency (MKL-1) | Potency (MKL-2) | outcome (NIH3T3) | Potency (UISO) | Potency (WaGa) | Potency (C33A) | Potency (CAOV3) | Potency (CASKI) | Potency (Es-2) | Potency (HeLa) | Potency (Hek293T) | Potency (JEG-3) | Potency (OV90) | Potency (PA-1) | Potency (SKOV3) | Potency (Tov-21-G) | Potency (Tov112D) | activity, negative = cell killing [1, 2] -19.9% | activity, negative = cell killing [1, 3] -11% | activity, negative = cell killing [1, 4] 4.56% | Potency (astro)

CC(C(=O)O)c1ccc2c(c1)CC(=O)c1ccccc1S2 (stereo unspecified)
inactive: Potency (MKL-1) | Potency (MKL-2) | outcome (NIH3T3) | Potency (UISO) | Potency (WaGa) | Potency (C33A) | Potency (CAOV3) | Potency (CASKI) | Potency (Es-2) | Potency (HeLa) | Potency (Hek293T) | Potency (JEG-3) | Potency (OV90) | Potency (PA-1) | Potency (SKOV3) | Potency (Tov-21-G) | Potency (Tov112D) | activity, negative = cell killing [1, 2] -3.56% | activity, negative = cell killing [1, 3] -21.1% | activity, negative = cell killing [1, 5] -9.77% | activity, negative = cell killing [1, 4] 5.54%

C#CCN[C@@H]1CCc2ccccc21
inactive: Potency (MKL-1) | Potency (MKL-2) | outcome (NIH3T3) | Potency (UISO) | Potency (WaGa) | Potency (C33A) | Potency (CAOV3) | Potency (CASKI) | Potency (Es-2) | Potency (HeLa) | Potency (Hek293T) | Potency (JEG-3) | Potency (OV90) | Potency (PA-1) | Potency (SKOV3) | Potency (Tov-21-G) | Potency (Tov112D) | activity, negative = cell killing [1, 2] -8.4% | activity, negative = cell killing [1, 3] -8% | activity, negative = cell killing [1, 5] -26% | activity, negative = cell killing [1, 4] -23.8% | Potency (astro)
